The results in this text go back to PubChem BioAssay (Tox21).

The nature of test [1]: Nuclear factor erythroid 2-related factor 2/antioxidant responsive element (Nrf2/ARE) small molecule agonists: luciferase reporter gene qHTS assay in human keratinocytes (AID 1919969). Note: nearly all actives have a fitted effect of over 35% in size. Note: potency is the fitted concentration of half-maximal effect. For orientation: Reporter assays use an easily measured gene product as a stand-in for the process of interest.
In test [2] the target is Gonadotropin-releasing hormone receptor (Homo sapiens) (UniProt P30968). Description: Human gonadotropin-releasing hormone receptor (GnRHR) small molecule agonists, calcium flux assay in GnRHR-HEK293 cells (AID 1920063). Note: nearly all actives have a fitted effect of over 35% in size. The essentials: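 HEK293 cells stably expressing human GnRHR were plated 18 h at 37 °C, loaded with calcium dye 1 h at 37 °C, then given compound in agonist mode; fluorescence (Ex/Em 480/540) read kinetically for 3 min at 1 s intervals.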
Gonadotropin-releasing hormone receptor (Homo sapiens), sequence (P30968 whole entry, looked up): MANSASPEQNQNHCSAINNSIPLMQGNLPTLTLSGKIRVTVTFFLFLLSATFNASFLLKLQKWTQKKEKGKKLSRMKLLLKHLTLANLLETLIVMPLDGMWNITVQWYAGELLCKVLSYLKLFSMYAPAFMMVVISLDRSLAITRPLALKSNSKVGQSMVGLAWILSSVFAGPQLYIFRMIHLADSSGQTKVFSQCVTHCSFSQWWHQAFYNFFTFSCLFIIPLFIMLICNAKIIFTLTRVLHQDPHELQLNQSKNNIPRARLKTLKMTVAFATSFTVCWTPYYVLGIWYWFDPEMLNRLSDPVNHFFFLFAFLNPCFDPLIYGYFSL

In test [3] the target is KiSS-1 receptor (Homo sapiens) (UniProt Q969F8). The test can be described thus: Human kisspeptin (KISS1R) small molecule agonists, calcium flux assay in KISS1R-HEK293 cells (AID 1920064; active = well fitted activation curve with a large enough effect in the repeat runs). The essentials:
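HEK293 cells stably expressing human KISS1R were plated 18 h at 37 °C, loaded with calcium dye for 1 h at 37 °C, then given compound by pin tool. Fluorescence (Ex/Em 480/540) was read kinetically for 3 min.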

Test [4] is described as follows: G protein-coupled receptor (GPCR) small molecule agonists, calcium flux assay: HEK293 wild type cell line counter screen (AID 1920065). The method in brief:
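Cells were plated and cultured 18 h at 37 C/5% CO2, then loaded with calcium dye for 1 h at 37 C. Compounds in DMSO were pin-transferred in agonist mode, and fluorescence (Ex/Em 480/540) was read kinetically for 3 min at 1 s intervals.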

Test [5] can be described thus: p53 small molecule agonists, cell-based qHTS assay with human liver microsomes (AID 1963577).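 Note: p53 response element beta-lactamase reporter cells with liver microsomes plus NADPH.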 The method in brief:
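HLM-supplemented p53RE-bla reporter assay: 16 h compound exposure at 37 C, microsomes and NADPH each 0.5 mg/mL final, read by fluorescence intensity.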
In general terms: qHTS replaces the single test concentration by a dilution series.

The nature of test [6]: p53 small molecule agonists, cell-based qHTS assay with rat liver microsomes (AID 1963578). The method in brief:
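Quantitative HTS of the Tox21 10K library: p53RE-bla cells, rat liver microsomes plus NADPH at 0.5 mg/mL final each, 16 h at 37 C, beta-lactamase fluorescence detection.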

Test [7] in a line: p53 small molecule agonists, cell-based qHTS assay with human liver microsomes: qHTS cell viability counter screen (AID 1963579). Note: nearly all actives have a fitted effect of over 45% in size. The essentials:
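Viability of p53RE-bla cells is measured as CellTiter-Glo luminescence following a 16 h, 37 C incubation with compound, liver microsomes from human donors and NADPH.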

Test [8] is described as follows: p53 small molecule agonists, cell-based qHTS assay with rat liver microsomes: qHTS cell viability counter screen (AID 1963580). Note: nearly all actives have a fitted effect of over 45% in size. The essentials:
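Viability is assessed in parallel with the p53 reporter read: HCT-116 p53RE-bla cells receive compounds plus rat microsomes and NADPH (0.5 mg/mL final apiece), incubate 16 h at 37 C, and then CellTiter-Glo luminescence is recorded.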

Test [9] in a line: p53 small molecule agonists, cell-based qHTS assay (AID 1963582; active = well fitted activation curve with a large enough effect in the signal ratio in the repeat runs, not every such curve was filed as active; the % refers to the signal ratio). The essentials: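 p53RE-bla beta-lactamase reporter cells rested 5 h at 37 C/5% CO2, then received compounds in DMSO by pin transfer and were incubated 16 h at 37 C. LiveBLAzer B/G FRET substrate was loaded for 2 h at room temperature before fluorescence reading.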
For test [10], the target named is 5-hydroxytryptamine receptor 2A (Homo sapiens) (UniProt P28223). The test can be described thus: 5-hydroxytryptamine receptor 2A (HTR2A) small molecule antagonists, cell-based qHTS assay (AID 1963586). Note: nearly all actives have a fitted effect of over 45% in size. The method in brief: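 Antagonist-mode intracellular calcium assay: DOI (4 nM) added after 5 min compound pre-incubation at room temperature to dye-loaded HTR2A-CHO cells. Fluorescence followed for 3 min, sampled every second.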
5-hydroxytryptamine receptor 2A (Homo sapiens), sequence (P28223 whole entry, looked up): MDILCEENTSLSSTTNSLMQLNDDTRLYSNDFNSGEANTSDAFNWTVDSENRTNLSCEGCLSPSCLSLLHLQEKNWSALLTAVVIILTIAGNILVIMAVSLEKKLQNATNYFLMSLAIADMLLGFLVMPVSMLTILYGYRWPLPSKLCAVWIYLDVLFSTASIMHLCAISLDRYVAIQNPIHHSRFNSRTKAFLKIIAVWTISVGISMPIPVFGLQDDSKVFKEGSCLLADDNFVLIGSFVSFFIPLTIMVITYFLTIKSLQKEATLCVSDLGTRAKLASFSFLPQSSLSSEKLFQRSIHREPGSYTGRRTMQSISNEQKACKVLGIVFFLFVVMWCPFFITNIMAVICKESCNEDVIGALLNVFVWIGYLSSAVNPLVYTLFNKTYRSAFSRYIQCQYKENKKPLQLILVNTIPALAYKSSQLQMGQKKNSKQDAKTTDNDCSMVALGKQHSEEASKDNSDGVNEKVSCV

Test [11] has the same target. Description: 5-hydroxytryptamine receptor 2A (HTR2A) small molecule agonists, cell-based qHTS assay (AID 1963587). Note: nearly all actives have a fitted effect of over 30% in size. Note: potency is the fitted concentration of half-maximal effect. The method in brief:
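CHO cells stably expressing human HTR2A, plated 18 h, loaded with calcium dye 1 h at 37 C. Agonist mode: compounds added and intracellular calcium fluorescence recorded kinetically for 2 min at 1 sec intervals.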

The target in test [12] is Muscarinic acetylcholine receptor M1 (Homo sapiens) (UniProt P11229). Description: Cholinergic receptor muscarinic 1 (CHRM1) small molecule antagonists, cell-based qHTS assay (AID 1963588). Note: nearly all actives have a fitted effect of over 40% in size. The method in brief:
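CHRM1-CHO calcium-flux assay, antagonist mode. Cells were seeded 18 h, dye-loaded 1 h at 37 C and given compound for 5 min at RT, then acetylcholine was added at 50nM. FDSS fluorescence was read 3 min; 15 concentrations, three runs.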

The target is the same in test [13]. Description: Cholinergic receptor muscarinic 1 (CHRM1) small molecule agonists, cell-based qHTS assay (AID 1963589). Note: nearly all actives have a fitted effect of over 35% in size. The essentials:
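CHO cells stably expressing human CHRM1, seeded 18 h at 37 C/5% CO2, dye-loaded 1 h at 37 C, then given compound in agonist mode; intracellular calcium fluorescence read kinetically at 1 s intervals. Fifteen concentrations, three independent runs.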

Test [14] can be described thus: cAMP Responsive Elements (CRE) small molecule agonists, cell-based qHTS assay (AID 1963590). The method in brief:
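CRE-bla HEK 293T cells in DMEM with 10% dialyzed FBS, NEAA, pyruvate and 25 mM HEPES were plated 18 h at 37 C/5% CO2, then exposed to compounds in DMSO for 3 h before LiveBLAzer B/G FRET substrate addition.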

A short description of test [15]: cAMP Responsive Elements (CRE) small molecule antagonists, cell-based qHTS assay (AID 1963591; active = well fitted inhibition curve with a large enough effect in the signal ratio in the repeat runs, not every such curve was filed as active; the % refers to the signal ratio). The method in brief:
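CRE-bla HEK293T cells were plated 18 h at 37 °C/5% CO2, pinned with compound in DMSO, then stimulated with NKH477 at 0.25 uM final for 3 h. LiveBLAzer B/G FRET substrate was added and plates incubated 2 h at room temperature.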

For test [16], the target named is Beta-2 adrenergic receptor (Homo sapiens) (UniProt P07550). The test can be described thus: Adrenergic beta2 receptor (ADRB2) small molecule antagonists, cell-based qHTS assay (AID 1963592). Note: series mostly up to about 92 µM; nearly all actives have a fitted effect of over 50% in size. The essentials:
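Cells (CHO, stable ADRB2 overexpression) incubated 18-20hr at 37C; compounds added from DMSO; agonist mix (1nM isoproterenol, 100uM IBMX, 25uM Ro-20-1724) added; 0.5hr RT; d2-cAMP and anti-cAMP-cryptate added; 1hr RT; 665/615 nm read.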

Test [17] has as its target D(2) dopamine receptor (Homo sapiens) (UniProt P14416). Description: Dopamine D2 receptor (DRD2) small molecule agonists, cell-based qHTS assay (AID 1963594). Note: nearly all actives have a fitted effect of over 35% in size. The essentials: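 HEK293 cells stably expressing human DRD2, pre-treated with PDE inhibitor Ro20-1724 (0.1 mM final) and compound 10 min at room temperature, then stimulated with NKH477 (200nM […]) for 30 min. cAMP read by HTRF (665/620 nm).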

The target is the same in test [18]. The test can be described thus: Dopamine D2 receptor (DRD2) small molecule antagonists, cell-based qHTS assay (AID 1963595; active = well fitted inhibition curve with a large enough effect in the signal ratio in the repeat runs, with a control signal flat; the % refers to the signal ratio). The method in brief:
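Antagonist mode in DRD2-HEK293 cells: after compound addition with 0.1 mM Ro20-1724, cells received quinpirole (12 nM) and NKH477 (200 nM) for 30 min at room temperature; HTRF cAMP read after 1 h detection.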

Test [19] in a line: p53 small molecule agonists, cell-based qHTS assay: qHTS cell viability counter screen (AID 1963581). Note: nearly all actives have a fitted effect of over 45% in size. The method in brief:
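p53RE-bla HCT-116 cells were exposed to compounds for 16 h at 37 C; after the beta-lactamase FRET read in the same wells, CellTiter-Glo was added and luminescence (intracellular ATP) read after 30 min at room temperature.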

SMILES strings stand for the structures. Values joined by “and” are separate entries in the source; they are usually repeats but may differ in a detail not shown here. Equal entries are not always repeated. Inconclusive results are not listed. Where a structure was tested more than once in an assay, its records may differ in their call. Active and inactive are the calls of the source. Unless noted, calls come from the whole dose curve.

Muscarinic acetylcholine receptor M1 (Homo sapiens), sequence (P11229 whole entry, looked up): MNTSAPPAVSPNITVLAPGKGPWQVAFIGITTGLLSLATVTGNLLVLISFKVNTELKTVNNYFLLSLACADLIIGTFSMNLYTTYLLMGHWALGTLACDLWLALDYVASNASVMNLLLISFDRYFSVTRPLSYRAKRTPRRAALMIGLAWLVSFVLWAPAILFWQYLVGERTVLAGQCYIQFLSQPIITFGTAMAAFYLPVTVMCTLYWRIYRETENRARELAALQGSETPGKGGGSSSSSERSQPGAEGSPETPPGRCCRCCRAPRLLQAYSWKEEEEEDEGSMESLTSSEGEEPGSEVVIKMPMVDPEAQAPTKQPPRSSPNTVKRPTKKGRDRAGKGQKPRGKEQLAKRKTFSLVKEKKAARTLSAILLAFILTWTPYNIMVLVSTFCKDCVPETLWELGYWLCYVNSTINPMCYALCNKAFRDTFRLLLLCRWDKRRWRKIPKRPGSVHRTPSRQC
KiSS-1 receptor (Homo sapiens), sequence (Q969F8 whole entry, looked up): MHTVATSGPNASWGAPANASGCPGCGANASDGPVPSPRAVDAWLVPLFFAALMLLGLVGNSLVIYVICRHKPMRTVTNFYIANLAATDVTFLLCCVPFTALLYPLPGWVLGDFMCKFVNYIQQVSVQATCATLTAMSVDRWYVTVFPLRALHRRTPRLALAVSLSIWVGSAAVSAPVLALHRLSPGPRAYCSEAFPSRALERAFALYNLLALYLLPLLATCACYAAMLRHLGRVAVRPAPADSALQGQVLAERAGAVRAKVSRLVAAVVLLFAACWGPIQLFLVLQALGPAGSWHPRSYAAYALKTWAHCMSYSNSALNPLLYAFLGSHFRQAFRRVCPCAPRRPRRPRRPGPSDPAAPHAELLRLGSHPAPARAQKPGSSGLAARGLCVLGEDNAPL
Beta-2 adrenergic receptor (Homo sapiens), sequence (P07550 whole entry, looked up): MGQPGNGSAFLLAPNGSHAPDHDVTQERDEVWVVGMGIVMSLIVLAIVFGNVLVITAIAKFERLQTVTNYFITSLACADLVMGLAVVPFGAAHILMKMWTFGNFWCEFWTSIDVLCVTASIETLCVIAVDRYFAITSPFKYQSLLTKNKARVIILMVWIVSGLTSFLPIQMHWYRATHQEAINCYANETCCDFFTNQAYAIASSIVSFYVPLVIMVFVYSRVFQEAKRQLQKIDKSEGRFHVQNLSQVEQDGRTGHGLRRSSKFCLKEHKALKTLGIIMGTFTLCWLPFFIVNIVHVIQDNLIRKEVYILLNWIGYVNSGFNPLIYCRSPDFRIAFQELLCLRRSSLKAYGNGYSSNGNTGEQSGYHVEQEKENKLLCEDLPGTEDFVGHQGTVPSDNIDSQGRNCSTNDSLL
D(2) dopamine receptor (Homo sapiens), sequence (P14416 whole entry, looked up): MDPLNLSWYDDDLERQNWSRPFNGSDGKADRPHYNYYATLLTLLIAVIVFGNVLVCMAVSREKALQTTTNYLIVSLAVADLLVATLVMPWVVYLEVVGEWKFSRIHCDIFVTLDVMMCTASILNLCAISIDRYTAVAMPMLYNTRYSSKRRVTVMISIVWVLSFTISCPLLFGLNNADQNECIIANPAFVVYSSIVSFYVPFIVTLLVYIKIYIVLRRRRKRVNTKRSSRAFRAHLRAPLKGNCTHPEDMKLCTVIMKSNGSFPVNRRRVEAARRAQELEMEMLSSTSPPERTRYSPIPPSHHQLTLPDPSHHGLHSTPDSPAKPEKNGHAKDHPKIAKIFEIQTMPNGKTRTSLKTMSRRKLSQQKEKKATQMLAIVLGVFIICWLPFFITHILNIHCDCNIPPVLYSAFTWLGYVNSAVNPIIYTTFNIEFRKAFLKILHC

Take `CCCN(CC1CC1)c1c([N+](=O)[O-])cc(C(F)(F)F)cc1[N+](=O)[O-]`: the Potency in test [1] is 48.6 µM (active). In addition, the Potency entry in test [2], in test [3], in test [4], in [5], in test [6] and in test [7] was “inactive” throughout. The Potency entry in test [8], in test [9], in test [10], in [11], in test [12] and in [13] was “inactive” in each case. Besides, the Potency entry in test [14], in test [15], in [16], in [17] and in test [18] was “inactive” each time.
As to `[Cl][Sn]([Cl])([Cl])[Cl]`, the Potency result in test [1], in [2], in [3], in test [4], in test [5] and in test [6] was “inactive” each time. Moreover, the Potency entry in [7], in test [8], in test [19], in test [9], in test [10] and in test [11] was “inactive” in each case. Further, the Potency entry in test [12], in test [13], in test [14], in test [15], in test [17] and in test [18] was “inactive” each time.
In the case of `Oc1cccc(Cl)c1`, the Potency entry in [1], in test [2], in test [3], in test [4], in [5] and in test [6] was “inactive” in each case. Besides, the Potency entry in test [7], in test [8], in [19], in [11], in test [12] and in test [13] was “inactive” each time. Besides, the Potency result in test [14], in test [15], in test [16], in test [17] and in [18] was “inactive” in each case.
Regarding `Cc1c(COC(=O)[C@@H]2[C@H](/C=C(\Cl)C(F)(F)F)C2(C)C)cccc1-c1ccccc1`, the Potency is 53.2 µM (active) and 27.2 µM (active) in test [1]; 38 µM (active) and inactive in test [11]. Besides, the Potency result in test [2], in test [3], in test [4], in [5], in [6] and in test [7] was “inactive” in each case. For the same molecule, the Potency result in test [8], in test [10], in [12], in test [13], in test [14] and in [15] was “inactive” each time. In addition, the Potency entry in test [16] and in test [18] was “inactive” each time.
For the molecule `CC[C@H]1C[C@@H]2C[C@H]3c4[nH]c5ccc(OC)cc5c4CCN(C2)[C@@H]13`, in [1], the Potency is 67.4 µM (active). Besides, the Potency entry in test [2], in [3], in test [4], in test [5], in test [6] and in [7] was “inactive” in each case. Further, the Potency result in [8], in [9], in test [11], in test [12], in test [13] and in [17] was “inactive” each time. Moreover, the Potency result in test [18] is “inactive”.
Regarding `O=[N+]([O-])c1ccc(Oc2ccc(C(F)(F)F)cc2[N+](=O)[O-])cc1`, the Potency in test [1] was 48.6 µM (active). Besides, the Potency entry in test [2], in [3], in test [4], in test [5], in [6] and in test [7] was “inactive” in each case. Also, the Potency entry in [8], in test [19], in [10], in test [11], in test [13] and in test [15] was “inactive” each time. Also, the Potency entry in [17] and in test [18] was “inactive” throughout.
As for `CCOc1cc(Oc2ccc(C(F)(F)F)cc2Cl)ccc1[N+](=O)[O-]`, the Potency entry in test [1], in [2], in test [3], in test [4], in [5] and in [6] was “inactive” throughout. For the same molecule, the Potency entry in test [7], in test [8], in test [19], in test [9], in test [10] and in test [11] was “inactive” throughout. For the same molecule, the Potency result in [12], in test [13], in [15], in [16], in test [17] and in [18] was “inactive” in each case.
As for `ClC1=C(Cl)C2(Cl)C(CBr)CC1(Cl)C2(Cl)Cl` (stereo not given), the Potency result in test [1], in test [2], in test [3], in [4], in test [5] and in [6] was “inactive” throughout. The Potency entry in test [7], in test [8], in test [19], in test [9], in test [10] and in [11] was “inactive” in each case. Further, the Potency result in test [12], in [13], in test [15], in test [17] and in test [18] was “inactive” each time.
For the molecule `COC1=CC(=O)O[C@@H](CCc2ccccc2)C1`, the Potency result in [1], in [2], in test [3], in test [4], in [5] and in [6] was “inactive” each time. For the same molecule, the Potency entry in [7], in test [8], in [19], in [11], in [12] and in [13] was “inactive” throughout. Further, the Potency entry in [15], in test [16], in [17] and in test [18] was “inactive” throughout.
Take `COCC(C)N(C(=O)CCl)c1c(C)csc1C` (stereo not given): the Potency in test [1] was 68.6 µM (active). The Potency result in test [2], in test [3], in [4], in test [5], in test [6] and in [7] was “inactive” in each case. In addition, the Potency entry in test [8], in test [19], in test [9], in test [10], in test [11] and in [12] was “inactive” throughout. The Potency entry in [13], in test [14], in test [15], in [17] and in [18] was “inactive” in each case.
Take `Brc1ccc(Oc2ccc(Br)cc2Br)c(Br)c1`: in test [1], the Potency is 6.12 µM (active). The Potency result in [2], in test [3], in [4], in test [5], in [6] and in test [7] was “inactive” each time. In addition, the Potency result in [8], in test [19], in test [9], in test [10], in [11] and in [12] was “inactive” each time. The Potency entry in test [13], in [15], in test [16], in [17] and in test [18] was “inactive” throughout.
